Assay outcomes deposited in PubChem BioAssay by The Scripps Research Institute Molecular Screening Center.
Only some compounds are listed: those with a hit (about 2.6% of all), similar ones and a draw of the others.
KLF5 inh – inhibitors of KLF5 expression; inhibition, % at 5 µM; DLD-1 KLF5 promoter-luciferase reporter, luminescence; 290,000 compounds, 0.23% hits;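 active = inhibition above a per-plate limit of that plate's mean compound inhibition plus 3 SD, cut at about 60% in these data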;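 also: 0% = DMSO wells and 100% = LY294002 at 200 µM; higher means less KLF5 promoter-driven luciferase light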
GPR7 antag – blocks human GPR7 receptor signaling; P48145; GPR7-expressing cells, fluorescence antagonist assay; inhibition, % at 4.4 µM; 290,000 compounds, 1.1% hits; in the data active = inhibition above about 16%, passing the limit was not always enough;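 also: cells stimulated with the agonist NPW; 0% = agonist with vehicle and 100% = vehicle without agonist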
Target sequence (P48145 whole entry, looked up): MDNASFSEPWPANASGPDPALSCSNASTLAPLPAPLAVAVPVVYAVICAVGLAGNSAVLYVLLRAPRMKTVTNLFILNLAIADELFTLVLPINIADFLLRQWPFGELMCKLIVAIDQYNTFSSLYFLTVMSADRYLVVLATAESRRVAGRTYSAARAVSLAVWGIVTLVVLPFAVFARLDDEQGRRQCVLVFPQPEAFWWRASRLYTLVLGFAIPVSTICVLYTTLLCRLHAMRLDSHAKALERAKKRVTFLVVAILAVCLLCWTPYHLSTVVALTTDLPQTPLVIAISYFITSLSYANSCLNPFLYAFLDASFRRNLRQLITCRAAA
BaF3 parental – counter-screen for JAK2V617F inhibitors: parental Ba/F3 viability inhibitors; CellTiter-Glo ATP luminescence; inhibition, % at 5.6 µM; 220,000 compounds, 1.1% hits; AID 1486;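 active = inhibition above a per-campaign cutoff, the mean inhibition of all tested compounds plus 3 SD, cut at about 27% in these data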;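 also: 0% = DMSO wells and 100% = JAK Inhibitor I control wells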
Ba/F3 V617F tox – lowers viability of Ba/F3 cells expressing EpoR and JAK2V617F; ATP luminescence; inhibition, % at 5.6 µM; 220,000 compounds, 1.1% hits; AID 1446;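 active = inhibition above the campaign mean plus 3 SD over all tested compounds, cut at about 24% in these data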;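 also: cytokine-independent growth of Ba/F3 cells driven by EpoR plus mutant JAK2; 0% = DMSO-treated cells and 100% = JAK inhibitor I control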
IEC-6 cytotox – kills IEC-6 intestinal cells in KLF5 counter-screen | IEC-6 cytotoxicity, luminescence viability | inhibition, % at 5 µM | 290,000 compounds, 0.78% hits | AID 1825; in the data active = inhibition above about 22%;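 also: 0% = plate median of test compound wells and 100% = cytotoxic reference compound wells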
DNA FID counter – fluorescent intercalator displacement, NS3 helicase counter-screen | DNA fluorescent intercalator displacement, fluorescence | inhibition, % at 7.9 µM | 290,000 compounds, 0.17% hits; in the data active = inhibition above about 37%;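 also: 0% = vehicle and 100% = reference compound; higher means more ethidium bromide displaced from hairpin DNA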
* marks the source's active call; other numbers are inactive results; . = no result shown; ! = not active in a repeat.

SMILES	KLF5 inh	GPR7 antag	BaF3 parental	Ba/F3 V617F tox	IEC-6 cytotox	DNA FID counter
C=CCNC(=O)c1onc(CSc2ccc(Cl)cc2)c1C(=O)O	-42	4	35*	49*	2	-23
CCCC(=O)NC(=S)Nc1cccc(-c2nc3ncccc3o2)c1	-26	-18	79*	-1	0	-10
O=C(CN1CCOc2ccccc21)NCc1ccc(F)cc1	10	-5	3	-2	3	-2
Cc1ccc(OCC(=O)N2CCc3ccccc3C2)cc1	-28	9	.	.	-3	-31
O=C(Nc1ccc(Cl)cc1)c1cc2c(cc1O)[nH]c1ccccc12	-27	43*	-5	2	0	20
CC(=NCc1ccco1)c1c(C)[nH]n(-c2nc3ccccc3s2)c1=O	-13	-4	6	3	-3	2
CC(C)CCOC(=O)C[N+](C)(C)CCOC1CC2CCC1(C)C2(C)C (configuration not stated)	-26	19*	76*	90*	2	23
S=c1[nH]nc(Cc2ccccc2)n1-c1cccc2ccccc12	6	-3	-2	-2	-2	-11
COc1ccc(CCN2CC(O)=C(c3nc4ccccc4c(=O)[nH]3)C2=N)cc1OC	-35	-10	0	-2	-6	-8
C=CCSc1ccccc1C(=O)Nc1ncn[nH]1	-34	-11	.	.	-1	2
COc1ccccc1CCNC(C)CCc1ccc(O)cc1 (configuration not stated)	-18	-9	.	.	-2	5
C=CCNC(=S)Nc1ccccc1	-7	-23	5	0	-2	-5
Cc1ccccc1C1c2[nH]c3ccccc3c2CCN1Cc1cccn1-c1ncccn1 (configuration not stated)	3	-8	32*	2	7	-9
CCc1ccccc1NC(=O)CCC(=O)Nc1nnc(C(C)C)s1	-7	-3	.	.	8	-25
Cn1c(SCc2c(F)cccc2Cl)nc2c(c1=O)SCC2	-7	20*	7	-1	5	-10
COc1cc(CNn2c(C)n[nH]c2=S)cc(Br)c1OCC(=O)NC(C)(C)C	-10	-15	.	.	-1	-48
O=C(COC(=O)c1ccccc1O)Nc1cccnc1Cl	-26	-2	2	-5	7	1
Cc1ccc(-c2cc3cccc[n+]3cc2-c2ccc(C)cc2)cc1	15	22*	79*	96*	28*	9
Cc1sc2cc3c(c(C(=O)c4ccccc4)[n+]2c1C)-c1cccc2cccc-3c12	-1	-10	88*	100*	6	20
CCCCCCOc1ccc(OC(=O)c2ccncc2)cc1	-29	-10	32*	44*	13	-4
O=C(Cn1ccc2ccccc2c1=O)NCC(=O)N1CCN(c2ccccc2F)CC1	0	-11	.	.	-6	-21
CCCC(NCC(O)COc1ccc(-c2ccccc2)cc1)c1ccccc1 (configuration not stated)	-8	19	-3	-1	14	41*
CCCCCCCC#Cc1ccccc1/C=N/S(=O)c1ccc(C)cc1 (configuration not stated)	-20	-10	38*	8	-2	-4
COc1ccc(NC(=O)Cn2nnc(-c3ccccc3NS(=O)(=O)c3ccc(OC)cc3)n2)cc1	75*	26*	66*	78*	46*	-3
CC1(C)CC(=O)c2cc(C(=O)NC3CCSC3=O)c(=O)n(-c3ccc(Cl)cc3)c2C1 (configuration not stated)	-25	-4	10	5	3	-36
SMILES	KLF5 inh	GPR7 antag	BaF3 parental	Ba/F3 V617F tox	IEC-6 cytotox	DNA FID counter
COc1ccc(CCn2nnc(-c3ccc(NC(C)=O)c(Cl)c3)n2)cc1	-3	-3	59*	-3	-6	-3
COc1cc(NCCCCCCCN)c2ncccc2c1	-13	-11	37*	50*	11	3
CCC(C)OC(=O)C[N+](C)(C)CCOC1CC2CCC1(C)C2(C)C (configuration not stated)	6	15	74*	82*	1	19
CCOC(=O)c1cnc2c(C)cc(C)cc2c1NCCCN1CCOCC1	-32	-1	.	.	9	71*
CC(C)CNC(=O)c1ccccc1Oc1ccccc1	-33	0	3	-4	2	-9
CC(C)NC(=O)Cn1c(SCC(=O)N2c3ccccc3CC2C)nc2ccccc21 (configuration not stated)	-33	-6	95*	3	-4	-20
CN(C)CCCN(C(=O)c1ccc(S(=O)(=O)N2CCc3ccccc3C2)cc1)c1nc2c(F)cccc2s1	-18	-3	.	.	-9	16
C#CCOCCOCCOCCNc1nc(N2CCN(C(=O)[C@H]([C@@H](C)CC)n3cc([C@@H](N)CO)nn3)CC2)nc(N2CCN(C(=O)[C@H](Cc3ccc(O)cc3)n3cc([C@@H](N)C(C)CC)nn3)CC2)n1 (some centres not stated)	-26	-9	-1	-2	-2	34
COc1ccccc1NCC(O)Cn1c2ccccc2c2ccccc21 (configuration not stated)	-39	6	5	-6	-3	-8
Cn1c(-c2ccccc2)c[n+]2c1-c1ccccc1C2	-11	-4	63*	85*	5	1
Cc1ccc(NS(=O)(=O)c2ccc(NC(=O)CSc3ccc(Cl)cc3)cc2)c(C)c1	18	12	6	-1	2	0
c1csc(CNc2ncnc3sccc23)c1	-24	8	36*	34*	8	2
CCn1cc(C(=O)N[C@@H](C)C(=O)NCCCn2ccnc2)c(=O)c2cc3c(cc21)OCO3	-17	-13	.	.	3	2
CN1/C(=C\C(=O)c2cccnc2)C(C)(C)c2ccccc21	20	4	7	-1	0	-16
Cc1cccc(N2CC(O)(c3cccs3)[N+]3=C2CCCC3)c1C (configuration not stated)	-9	2	36*	24*	8	11
Cc1cc(C(=O)CSc2nc(N)cc(=O)[nH]2)c(C)n1-c1ccc(OC(F)F)cc1	-13	-4	52*	40*	-2	-21
CC(C)CCNC(=S)Nc1ccc(Br)cc1	-32	-3	0	-1	0	-4
CC[C@H](C)C(=O)O[C@H]1CCC=C2C=C[C@H](C)[C@H](CC[C@@H]3C[C@@H](O)CC(=O)O3)[C@H]21	16	-21	27*!	62*	3	-38
COc1ccc(/C=N/NC(=O)c2cc(=O)[nH]c3ccccc23)cc1OC	-12	-6	39*	3	2	-6
CC(C)CNC(=O)CSc1nc2nn(-c3ccccc3)c(=O)c-2c2n1CCCCC2	-1	-4	0	-2	1	2
COCc1cc(CN2CCCC2)c(O)c2ncccc12	2	-5	59*	72*	-2	-5
Cn1cccc/c1=N\c1cccc[n+]1C	-13	-9	63*	73*	1	-2
O=c1c2oc3ccccc3c2ncn1Cc1cccc(Cl)c1	15	-9	-4	-2	1	-5
Cc1ccc(NC(=S)N(CCCN(C)C)Cc2cc3cc4c(cc3[nH]c2=O)OCO4)cc1	-12	-10	6	-5	0	38*
COC(=O)c1cc(Br)ccc1NC(=O)Nc1ccc(C)cc1	-41	20	34*	4	1	-1
O=C(CCS(=O)(=O)c1ccccc1)Nc1nc(-c2cccs2)cs1	-3	1	8	3	-2	-22
O=c1cc(-c2ccc3c(c2)OCCO3)oc2ccc(Cl)cc12	-14	2	8	-1	-6	0
CN1C(=O)C(O)(c2nnc(-c3ccccc3)o2)c2ccccc21 (configuration not stated)	-25	-10	-2	-5	3	-5
